From PubChem BioAssay (EPA / NIEHS)
Where “and” joins values, the source holds several entries; their conditions need not be identical. Identical values can stand only once. Results filed as inconclusive are left out. Where a structure was tested more than once in an assay, its records may differ in their call. Calls of active or inactive are those of the source. Rule for the calls, unless noted: active = hit-call score of the fitted dose curve at least 0.9, where 1 is the maximum; inactive = score below 0.9.

How the values were obtained:
[1] = biological target: Nuclear respiratory factor 1 (Homo sapiens) (UniProt Q16656); experiment: ATG_NRF1_CIS: Attagene CIS-FACTORIAL HepG2 Assay for human Nuclear Respiratory Factor 1 (NRF1) Orphan Gene (AID 2282987); conditions: HepG2 NRF1 cis-element reporter, Attagene multiplex; actives raise or lower the signal
Nuclear respiratory factor 1 (Homo sapiens), sequence (Q16656 whole entry, looked up): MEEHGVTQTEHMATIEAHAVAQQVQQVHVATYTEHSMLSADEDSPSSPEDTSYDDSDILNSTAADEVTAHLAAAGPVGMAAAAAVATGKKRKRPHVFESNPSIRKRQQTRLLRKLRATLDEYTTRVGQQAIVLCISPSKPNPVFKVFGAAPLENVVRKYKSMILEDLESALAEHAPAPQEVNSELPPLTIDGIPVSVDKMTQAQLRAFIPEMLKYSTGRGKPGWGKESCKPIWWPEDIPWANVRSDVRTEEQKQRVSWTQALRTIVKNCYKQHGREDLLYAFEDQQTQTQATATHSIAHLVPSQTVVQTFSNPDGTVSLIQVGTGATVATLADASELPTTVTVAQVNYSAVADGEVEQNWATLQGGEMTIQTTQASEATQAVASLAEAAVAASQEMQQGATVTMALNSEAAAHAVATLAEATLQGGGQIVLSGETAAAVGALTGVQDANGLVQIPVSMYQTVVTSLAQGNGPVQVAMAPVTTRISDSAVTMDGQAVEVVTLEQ
Procedure, shortened: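 Endogenous factor activity was captured via cis-element-driven reporter transcripts in HepG2 cells. Following 24 h chemical treatment, transcripts were quantified by RT-PCR and capillary electrophoresis.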

[2] = ATG_NFI_CIS: Attagene CIS-FACTORIAL HepG2 Assay for human Nuclear Factor I (NFI) (AID 2282989); conditions: HepG2 cis-regulatory reporter, NFI response element transcription; actives raise or lower the signal
Procedure, shortened: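 Endogenous TF activity in HepG2 cells transiently transfected with cis-element-driven multiplexed reporter units, read 24 h after dosing. Reporter mRNA quantified by RT-PCR, 6-FAM labelling, HpaI digestion and capillary electrophoresis; bidirectional fit versus DMSO.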

[3] = biological target: Myc proto-oncogene protein (Homo sapiens) (UniProt P01106); experiment: ATG_Myc_CIS: Attagene CIS-FACTORIAL HepG2 Assay for human Myelocytomatosis (Myc) Proto-Oncogene Transcription Factor (AID 2282990); conditions: HepG2, Attagene cis-reporter transcription factor activity; actives raise or lower the signal
Myc proto-oncogene protein (Homo sapiens), sequence (P01106 whole entry, looked up, the tested form may be a part): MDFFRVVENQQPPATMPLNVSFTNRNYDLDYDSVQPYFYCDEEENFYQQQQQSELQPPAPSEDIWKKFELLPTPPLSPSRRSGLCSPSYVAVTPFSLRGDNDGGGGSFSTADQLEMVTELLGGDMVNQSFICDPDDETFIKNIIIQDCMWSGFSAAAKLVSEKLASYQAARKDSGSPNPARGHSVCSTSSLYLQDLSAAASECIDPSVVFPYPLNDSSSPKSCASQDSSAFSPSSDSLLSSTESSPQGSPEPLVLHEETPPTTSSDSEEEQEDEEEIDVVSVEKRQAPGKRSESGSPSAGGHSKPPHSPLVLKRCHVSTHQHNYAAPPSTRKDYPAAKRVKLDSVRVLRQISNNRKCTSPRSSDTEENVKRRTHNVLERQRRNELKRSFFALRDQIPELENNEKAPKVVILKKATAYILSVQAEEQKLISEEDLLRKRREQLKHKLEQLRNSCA
Procedure, shortened: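 After 24 h chemical treatment of HepG2 cells carrying multiplexed cis-regulated reporter constructs, reporter transcripts quantified by RT-PCR and capillary electrophoresis of fluorescent fragments. Gain or loss fitted against DMSO baseline.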

[4] = ATG_NRF2_ARE_CIS: Attagene CIS-FACTORIAL HepG2 Assay for human Nuclear Factor Erythroid 2 Related Factor 2 (NFR2) response to Antioxidant Response Elements (ARE) (AID 2282992); conditions: HepG2 Attagene ARE/NRF2 reporter, transcription factor activity; actives raise or lower the signal;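 for AC50: reporter mRNA level measured by RT-PCR and capillary electrophoresis fluorescence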
Procedure, shortened: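 HepG2 cells transiently transfected with multiplexed cis-element reporter constructs, 24 h after chemical dosing; reporter mRNA quantified by RT-PCR, fluorescent primer extension, HpaI digestion and capillary electrophoresis. Bidirectional fit relative to DMSO.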

[5] = ATG_Oct_MLP_CIS: Attagene CIS-FACTORIAL HepG2 Assay for human Octamer-Binding Transcription Factor (Oct) (AID 2282993); conditions: HepG2 Attagene cis-factorial Oct reporter, mRNA; actives raise or lower the signal
Procedure, shortened: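 HepG2 cells transiently transfected with cis-element-driven reporter transcription units (endogenous TF activity); 24 h compound exposure. Reporter mRNA quantified by RT-PCR, 6-FAM labelling, HpaI digestion and capillary electrophoresis; bidirectional fit versus DMSO baseline.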

[6] = biological target: Cellular tumor antigen p53 (Homo sapiens) (UniProt P04637); experiment: ATG_p53_CIS: Attagene CIS-FACTORIAL HepG2 Assay for human p53 Transcription Factor (AID 2282994); conditions: HepG2 p53 cis-element reporter, Attagene mRNA; actives raise or lower the signal
Cellular tumor antigen p53 (Homo sapiens), sequence (P04637 whole entry, looked up): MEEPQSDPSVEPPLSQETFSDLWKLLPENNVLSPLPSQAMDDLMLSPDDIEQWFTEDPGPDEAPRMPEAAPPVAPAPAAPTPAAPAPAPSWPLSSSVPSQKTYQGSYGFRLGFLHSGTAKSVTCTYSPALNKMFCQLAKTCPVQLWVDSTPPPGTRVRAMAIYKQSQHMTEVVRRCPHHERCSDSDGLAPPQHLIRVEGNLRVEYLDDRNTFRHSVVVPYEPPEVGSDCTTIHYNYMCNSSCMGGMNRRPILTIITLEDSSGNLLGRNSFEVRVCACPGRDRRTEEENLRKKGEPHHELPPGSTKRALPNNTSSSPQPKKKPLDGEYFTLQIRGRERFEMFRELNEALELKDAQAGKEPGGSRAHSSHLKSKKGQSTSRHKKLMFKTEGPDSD
Procedure, shortened: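 HepG2 cells transiently transfected with cis-regulated multiple reporter transcription units, dosed 24 h. Reporter mRNA measured by RT-PCR, 6-FAM primer extension, HpaI digestion and capillary electrophoresis; bidirectional fit relative to DMSO.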

[7] = BSK_3C_TissueFactor: BioMAP Diversity Plus: 3C Assay for Tissue Factor Biomarker Activity (AID 2282997); conditions: BioMAP 3C HUVEC, tissue factor biomarker readout; actives raise or lower the signal
Procedure, shortened: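 ELISA read-out of Tissue Factor levels on human umbilical vein endothelium collected 24 h after chemical dosing. Gain or loss of signal was fitted relative to DMSO.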

[8] = BSK_3C_uPAR: BioMAP Diversity Plus: 3C Assay for Urokinase-type plasminogen activator receptor (uPAR) Biomarker Activity (AID 2282998); conditions: BioMAP 3C HUVEC, uPAR biomarker ELISA; actives raise or lower the signal
Procedure, shortened: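 Primary human umbilical vein endothelial cells, 3C system; surface uPAR measured by ELISA 24 h after dosing. Cytotoxicity via SRB total protein in parallel cultures; bidirectional fit against DMSO.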

[9] = BSK_3C_VCAM1: BioMAP Diversity Plus: 3C Assay for Vascular cell adhesion molecule 1 (VCAM1) Biomarker Activity (AID 2282999); conditions: BioMAP 3C HUVEC, VCAM1 ELISA, cytokine-stimulated; actives raise or lower the signal
Procedure, shortened: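 Endothelial cells from human umbilical vein are treated with test chemical. At 24 h, VCAM-1 is measured by ELISA, and responses in either direction are fitted relative to DMSO.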

[10] = BSK_4H_Eotaxin3: BioMAP Diversity Plus: 4H Assay for Eotaxin 3 Biomarker Activity (AID 2283000); conditions: primary human endothelial cells (HUVEC); actives raise or lower the signal
Procedure, shortened: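 Chemicals were added to human umbilical vein endothelium cultures, and Eotaxin-3 was quantified by ELISA at 24 h. Values were derived by bidirectional fitting with DMSO serving as negative control and activity baseline.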

[11] = biological target: human Peroxisome Proliferator-activated Receptor alpha (PPARa), PPARA (gene 5465) (UniProt Q07869); experiment: ATG_PPARa_TRANS: Attagene TRANS-FACTORIAL HepG2 Assay for human Peroxisome Proliferator-activated Receptor alpha (PPARa) (AID 2283001; active = hit-call score of the fitted dose curve at least 0.9, where 1 is the maximum)
human Peroxisome Proliferator-activated Receptor alpha (PPARa), PPARA (gene 5465), sequence (Q07869 whole entry, looked up, the tested form may be a part): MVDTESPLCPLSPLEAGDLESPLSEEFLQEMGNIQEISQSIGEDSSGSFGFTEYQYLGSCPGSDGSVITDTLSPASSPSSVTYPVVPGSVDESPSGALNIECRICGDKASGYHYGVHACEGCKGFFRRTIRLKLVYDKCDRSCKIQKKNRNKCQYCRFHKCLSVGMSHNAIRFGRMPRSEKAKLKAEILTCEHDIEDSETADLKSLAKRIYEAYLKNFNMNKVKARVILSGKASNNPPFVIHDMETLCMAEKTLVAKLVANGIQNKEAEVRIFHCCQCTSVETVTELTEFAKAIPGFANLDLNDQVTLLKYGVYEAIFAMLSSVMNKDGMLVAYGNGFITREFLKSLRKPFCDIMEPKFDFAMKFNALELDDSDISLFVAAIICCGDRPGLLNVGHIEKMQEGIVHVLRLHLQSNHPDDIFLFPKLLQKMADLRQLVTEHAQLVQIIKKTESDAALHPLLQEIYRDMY
Procedure, shortened: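 Reporter transcripts from GAL4-UAS units in transfected HepG2 were quantified 24 h after dosing. Detection used reverse transcription, PCR, fluorescent primer extension and capillary electrophoresis, with DMSO as baseline.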

[12] = biological target: human Peroxisome Proliferator-activated Receptor delta (PPARd), PPARD (gene 5467) (UniProt Q03181); experiment: ATG_PPARd_TRANS: Attagene TRANS-FACTORIAL HepG2 Assay for human Peroxisome Proliferator-activated Receptor delta (PPARd) (AID 2283002; active = hit-call score of the fitted dose curve at least 0.9, where 1 is the maximum)
human Peroxisome Proliferator-activated Receptor delta (PPARd), PPARD (gene 5467), sequence (Q03181 whole entry, looked up, the tested form may be a part): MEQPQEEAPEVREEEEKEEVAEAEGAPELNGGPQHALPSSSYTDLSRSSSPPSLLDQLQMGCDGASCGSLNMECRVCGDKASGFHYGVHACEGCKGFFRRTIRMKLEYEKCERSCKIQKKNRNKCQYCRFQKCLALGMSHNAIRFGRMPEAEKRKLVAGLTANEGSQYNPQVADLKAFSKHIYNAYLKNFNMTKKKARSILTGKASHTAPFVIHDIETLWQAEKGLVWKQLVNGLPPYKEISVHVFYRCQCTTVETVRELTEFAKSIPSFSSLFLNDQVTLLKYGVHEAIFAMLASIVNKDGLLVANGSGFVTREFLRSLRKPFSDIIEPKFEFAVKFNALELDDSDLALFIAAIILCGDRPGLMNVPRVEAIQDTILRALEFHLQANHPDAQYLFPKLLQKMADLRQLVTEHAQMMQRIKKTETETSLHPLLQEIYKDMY
Procedure, shortened: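 Read-out is induced reporter mRNA, quantified by RT-PCR with fluorescent labelling and capillary electrophoresis after 24 h dosing. Cells are HepG2 transiently carrying multiple GAL4-UAS reporter units driven by exogenous NR-GAL4 chimeras; DMSO serves as baseline.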

[13] = biological target: human Retinoic Acid Receptor beta (RARb), RARB (gene 5915) (UniProt P10826); experiment: ATG_RARb_TRANS: Attagene TRANS-FACTORIAL HepG2 Assay for human Retinoic Acid Receptor beta (AID 2283004; active = hit-call score of the fitted dose curve at least 0.9, where 1 is the maximum)
human Retinoic Acid Receptor beta (RARb), RARB (gene 5915), sequence (P10826 whole entry, looked up): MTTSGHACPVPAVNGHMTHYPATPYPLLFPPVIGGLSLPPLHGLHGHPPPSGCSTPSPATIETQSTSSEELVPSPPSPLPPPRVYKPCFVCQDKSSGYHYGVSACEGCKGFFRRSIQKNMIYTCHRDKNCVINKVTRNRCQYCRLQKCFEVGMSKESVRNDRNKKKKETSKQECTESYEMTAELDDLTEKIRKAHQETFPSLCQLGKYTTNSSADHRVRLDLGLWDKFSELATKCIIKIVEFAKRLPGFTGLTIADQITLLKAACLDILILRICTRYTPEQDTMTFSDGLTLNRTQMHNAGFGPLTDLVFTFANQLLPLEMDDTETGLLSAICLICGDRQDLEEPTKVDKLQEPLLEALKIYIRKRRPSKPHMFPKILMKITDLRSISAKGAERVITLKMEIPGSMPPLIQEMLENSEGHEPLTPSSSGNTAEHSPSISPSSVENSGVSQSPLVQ
Procedure, shortened: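 Transient transfection of HepG2 with multiple reporter units → chemical dosing, 24 h → total RNA isolation → RT with oligo(dT) → reporter-specific PCR, 6-FAM primer extension, HpaI digest → capillary electrophoresis. Positive direction vs DMSO control.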

[14] = biological target: Retinoic acid receptor alpha (Homo sapiens) (UniProt P10276); experiment: ATG_RARa_TRANS: Attagene TRANS-FACTORIAL HepG2 Assay for human Retinoic Acid Receptor alpha (RARa) (AID 2283005; active = hit-call score of the fitted dose curve at least 0.9, where 1 is the maximum)
Retinoic acid receptor alpha (Homo sapiens), sequence (P10276 whole entry, looked up, the tested form may be a part): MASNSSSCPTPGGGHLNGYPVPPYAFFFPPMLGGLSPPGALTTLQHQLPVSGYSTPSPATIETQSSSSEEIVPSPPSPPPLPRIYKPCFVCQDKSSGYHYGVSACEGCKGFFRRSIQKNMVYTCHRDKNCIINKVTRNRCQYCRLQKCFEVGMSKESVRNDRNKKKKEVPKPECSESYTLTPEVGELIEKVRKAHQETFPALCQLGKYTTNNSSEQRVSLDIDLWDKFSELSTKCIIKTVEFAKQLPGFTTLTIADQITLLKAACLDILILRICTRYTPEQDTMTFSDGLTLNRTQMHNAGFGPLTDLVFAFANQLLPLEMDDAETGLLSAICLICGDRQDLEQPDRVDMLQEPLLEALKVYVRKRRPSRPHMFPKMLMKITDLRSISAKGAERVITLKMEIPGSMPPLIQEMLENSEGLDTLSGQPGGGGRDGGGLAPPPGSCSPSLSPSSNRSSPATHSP
Procedure, shortened: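 Reporter transcripts, measured by RT-PCR with fluorescent labeling and capillary electrophoresis after 24 h dosing, reflect activity of an exogenous human RARa–GAL4 fusion in transiently transfected HepG2. Fitted for increase relative to DMSO.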

[15] = BSK_3C_Proliferation: Cell Proliferation Assessment in the BioMAP Diversity Plus: 3C Assay (AID 2283006); conditions: primary human endothelial cells (HUVEC);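 for AC50: potency may reflect either rise or fall in cell number versus DMSO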
Procedure, shortened: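 Proliferation of human vascular endothelial primary cells after 48 h dosing, quantified as SRB-stained protein at 560 nm relative to DMSO.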

[16] = biological target: Peroxisome proliferator-activated receptor gamma (Homo sapiens) (UniProt P37231); experiment: ATG_PPARg_TRANS: Attagene TRANS-FACTORIAL HepG2 Assay for human Peroxisome Proliferator-activated Receptor-gamma (PPARg) (AID 2283007; active = hit-call score of the fitted dose curve at least 0.9, where 1 is the maximum)
Peroxisome proliferator-activated receptor gamma (Homo sapiens), sequence (P37231 whole entry, looked up, the tested form may be a part): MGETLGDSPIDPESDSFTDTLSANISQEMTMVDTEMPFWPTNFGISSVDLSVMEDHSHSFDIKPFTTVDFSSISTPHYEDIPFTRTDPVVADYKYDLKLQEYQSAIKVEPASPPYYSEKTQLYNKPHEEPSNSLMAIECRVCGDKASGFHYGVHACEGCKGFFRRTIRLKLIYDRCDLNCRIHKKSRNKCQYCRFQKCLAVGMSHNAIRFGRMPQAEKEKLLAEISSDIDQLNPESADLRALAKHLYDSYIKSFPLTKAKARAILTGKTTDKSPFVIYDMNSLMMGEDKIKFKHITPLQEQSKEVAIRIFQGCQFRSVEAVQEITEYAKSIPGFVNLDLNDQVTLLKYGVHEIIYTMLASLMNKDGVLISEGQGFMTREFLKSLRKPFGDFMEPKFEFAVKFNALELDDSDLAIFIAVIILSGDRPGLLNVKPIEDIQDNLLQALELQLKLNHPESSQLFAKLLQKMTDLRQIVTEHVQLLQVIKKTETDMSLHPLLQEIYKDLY
Procedure, shortened: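 Liver-derived HepG2 cells expressing an exogenous NR-Gal4 chimera alongside GAL4-UAS reporter genes; 24 h exposure. Fluorescence of reporter RT-PCR products, separated by capillary electrophoresis, gives mRNA induction relative to DMSO.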

[17] = biological target: Nuclear receptor subfamily 1 group I member 2 (Homo sapiens) (UniProt O75469); experiment: ATG_PXR_TRANS: Attagene TRANS-FACTORIAL HepG2 Assay for human Pregnane X Receptor (PXR) (AID 2283008; active = hit-call score of the fitted dose curve at least 0.9, where 1 is the maximum)
Nuclear receptor subfamily 1 group I member 2 (Homo sapiens), sequence (O75469 whole entry, looked up, the tested form may be a part): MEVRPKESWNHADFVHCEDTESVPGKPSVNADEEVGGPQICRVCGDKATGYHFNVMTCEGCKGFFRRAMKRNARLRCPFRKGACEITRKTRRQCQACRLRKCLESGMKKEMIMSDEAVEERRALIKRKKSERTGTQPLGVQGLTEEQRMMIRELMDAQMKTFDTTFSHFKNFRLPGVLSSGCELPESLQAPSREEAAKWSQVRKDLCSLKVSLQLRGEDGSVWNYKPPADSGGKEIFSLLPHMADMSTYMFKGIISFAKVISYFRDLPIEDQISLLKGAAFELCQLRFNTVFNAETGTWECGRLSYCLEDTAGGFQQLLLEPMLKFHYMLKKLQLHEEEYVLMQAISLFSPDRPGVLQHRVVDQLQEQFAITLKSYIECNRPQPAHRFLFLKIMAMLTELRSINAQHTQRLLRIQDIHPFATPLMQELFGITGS
Procedure, shortened: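 HepG2 cells transiently transfected with GAL4-UAS reporter units and PXR-Gal4 chimera, exposed 24 h. Reporter mRNA quantified by RT-PCR, fluorescent labelling, HpaI digestion and capillary electrophoresis; gain of signal vs DMSO.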

[18] = biological target: human Retinoic Acid Receptor gamma (RARg), RARG (gene 5916) (UniProt P13631); experiment: ATG_RARg_TRANS: Attagene TRANS-FACTORIAL HepG2 Assay for human Retinoic Acid Receptor gamma (RARg) (AID 2283009; active = hit-call score of the fitted dose curve at least 0.9, where 1 is the maximum)
human Retinoic Acid Receptor gamma (RARg), RARG (gene 5916), sequence (P13631 whole entry, looked up, the tested form may be a part): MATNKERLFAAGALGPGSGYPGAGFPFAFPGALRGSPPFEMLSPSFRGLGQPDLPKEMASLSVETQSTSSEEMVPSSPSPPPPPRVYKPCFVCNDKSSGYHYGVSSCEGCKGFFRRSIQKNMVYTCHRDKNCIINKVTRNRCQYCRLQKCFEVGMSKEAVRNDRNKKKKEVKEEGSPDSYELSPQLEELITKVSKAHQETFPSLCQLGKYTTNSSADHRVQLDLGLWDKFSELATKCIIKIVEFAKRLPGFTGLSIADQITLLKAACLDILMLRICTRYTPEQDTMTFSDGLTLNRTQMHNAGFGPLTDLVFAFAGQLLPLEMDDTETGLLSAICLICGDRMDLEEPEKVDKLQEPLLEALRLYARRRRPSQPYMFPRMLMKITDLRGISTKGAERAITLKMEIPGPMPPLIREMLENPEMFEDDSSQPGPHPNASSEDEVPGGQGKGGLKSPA
Procedure, shortened: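 HepG2, RARg-GAL4 TRANS system, 24 h exposure; reporter mRNA by RT-PCR + CE fluorescence; increase over DMSO.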

[19] = ATG_NF_kB_CIS: Attagene CIS-FACTORIAL HepG2 Assay for human Nuclear Factor Kappa B (NF-kB) (AID 2282991); conditions: HepG2 Attagene cis-factorial NF-kB reporter mRNA; actives raise or lower the signal
Procedure, shortened: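 After 24 h compound incubation, transfected HepG2 cells yield total RNA; reporter cDNA is PCR-amplified, end-labelled with 6-FAM, HpaI-digested and analysed on a genetic analyser. Endogenous factor activity, DMSO-referenced bidirectional fit.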

[20] = read-out: Intercellular Adhesion Molecule 1 (ICAM1), ICAM1 (gene 3383); experiment: BSK_3C_ICAM1: BioMAP Diversity Plus: 3C Assay for Intercellular Adhesion Molecule 1 (ICAM1) Biomarker Activity (AID 2283003); conditions: primary human endothelial cells (HUVEC); actives raise or lower the signal
Procedure, shortened: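 Human vascular endothelial primary cells, 3C conditions, 24 h treatment. ICAM-1 by ELISA.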

Measured: AC50

Cc1cccc(O)c1C
active: [6] 168 µM
inactive: [1] | [2] | [3] | [4] | [5] | [6] | [7] | [8] | [9] | [10] | [11] | [12] | [13] | [14] | [15] | [16] | [17] | [18]

NCC(F)(F)C(F)(F)C(F)(F)C(F)(F)F
not listed: [13] | [14] | [18] | [19] | [20]
inactive: all other assays above

CCCCCCCCCC
active: [15] 0.781 µM
not listed: [7] | [12] | [13] | [14] | [16] | [17] | [18] | [20]
inactive: all other assays above

NNC(=O)c1ccncc1
not listed: [13] | [14] | [18] | [19]
inactive: all other assays above

OCCOCCOCCO
not listed: [4] | [11] | [12] | [13] | [14] | [17] | [18] | [20]
inactive: all other assays above

CCCC(CCC)C(=O)O
not listed: [6] | [7] | [12] | [13] | [14] | [16] | [18]
inactive: all other assays above

FC(F)(F)COC(OCC(F)(F)F)OCC(F)(F)F
not listed: [4] | [11] | [18]
inactive: all other assays above

Cn1c(=O)c2[nH]cnc2n(C)c1=O
not listed: [4] | [7] | [12] | [13] | [14] | [18]
inactive: all other assays above

OCC(CO)(CO)CO
inactive: [1] | [2] | [3] | [4] | [5] | [8] | [9] | [10] | [11] | [12] | [15] | [16] | [17]
active: [4] 141 µM

CC[C@H](C)C(=O)O[C@H]1C[C@H](O)C=C2C=C[C@H](C)[C@H](CC[C@@H](O)C[C@@H](O)CC(=O)O)[C@H]21
not listed: [6] | [7] | [11] | [12] | [13] | [14] | [16] | [17]
inactive: all other assays above

CCCCCCOC(=O)CC(CC(=O)OCCCCCC)(OC(=O)CCC)C(=O)OCCCCCC
not listed: [6] | [7] | [11] | [12] | [13] | [14] | [18]
inactive: all other assays above

OC(O)(C(F)C(O)(O)C(F)(F)F)C(F)(F)F
inactive: [3] | [4] | [5] | [7] | [8] | [9] | [12] | [20] | [13] | [15] | [17] | [18]
active: [1] 38.6 µM and 72.7 µM | [2] 52.4 µM and 51.5 µM | [4] 39.4 µM | [6] 28.4 µM and 21.2 µM | [7] 13.6 µM | [8] 15.2 µM | [10] 53.3 µM and 53.6 µM | [15] 27.3 µM | [16] 150 µM and 94.2 µM

CCCCCCCCCCCCCCO
inactive: [1] | [4] | [5] | [6] | [11] | [16] | [17]
active: [2] 179 µM | [3] 166 µM | [7] 36.6 µM | [8] 34.4 µM | [9] 32.8 µM | [10] 38.4 µM | [20] 35.5 µM

O=C(O)[C@H](O)[C@@H](O)C(=O)O
not listed: [6] | [11] | [13] | [14] | [17] | [18] | [19]
inactive: all other assays above

O=C(N[C@H](CO)[C@H](O)c1ccc([N+](=O)[O-])cc1)C(Cl)Cl
inactive: [1] | [2] | [3] | [4] | [5] | [6] | [11] | [12] | [16] | [17]
